# Data as given in PubChem BioAssay.
# Where “and” joins values, the source holds several entries; their conditions need not be identical. Equal entries are not always repeated. Calls of active or inactive are those of the source. Unless noted, the rule behind the calls is not given here.
# Experiments:
# [1] = system: Wnt5a (protein binding on small-molecule microarray); assay: small molecules binding Wnt5a protein – biophysical, small-molecule microarray, 635/667 nm fluorescence, primary screen (AID 1142); details: 635 nm fluorescence, higher = more signal;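 note: fluorescence read at 667 nm with signal to noise per printed feature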
# [2] = ATP-based viability of Huh7 replicon cells – cell-based, CellTiter-Glo luminescence, basal, 48 h, cytotoxicity control for HCV replication inhibitor project, primary screen (AID 1143); details: higher = more signal, called active from +8 up or from −8 down;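 note: Huh7 hepatoma cells carrying a hepatitis C replication reporter with no stimulus; test concentration not given here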
# [3] = Pseudomonas biofilm growth suppression – PAO1 strain, BacTiter-Glo luminescence, LB-PBS, primary screen (AID 1144); details: P. aeruginosa PAO1 biofilm, 12 h, higher = more signal
# [4] = basal CRE-LacZ reporter activity in PC12 – cell-based, unstimulated, primary screen (AID 1145); details: no forskolin, luminescence, 4.5 h, higher = more signal, called active from +8 up or from −8 down
# [5] = forskolin-driven CRE-LacZ activity in PC12 – cell-based, CRE-LacZ reporter, forskolin-stimulated, primary screen (AID 1146); details: luminescence, 4.5 h, higher = more signal, called active from +8 up or from −8 down;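 note: PC12 cells with 6xCRE LacZ reporter stimulated by forskolin 10 µM; beta-galactosidase reporter signal reflecting CREB driven transcription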
# [6] = molecular target: Streptavidin (Streptomyces avidinii) (UniProt P22629); assay: compounds binding control protein streptavidin – biophysical, small-molecule microarray, 635/667 nm fluorescence, artefact control for SMM compound annotation, primary screen (AID 1147); details: higher = more signal;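 note: signal reflects streptavidin binding to arrayed compounds as a control protein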
# [7] = probe aInhba binding on compound microarray – biochemical, small-molecule microarray, 635/667 nm fluorescence, primary screen (AID 1148); details: higher = more signal;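 note: score merges 667nm spot fluorescence with signal-to-noise for antibody binding to printed compounds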
# Torsin-1A (Homo sapiens) [8] = molecular target: Torsin-1A (Homo sapiens) (UniProt O14656); assay: TOR1A wild-type binding on microarray – cell lysate, small-molecule microarray, lysate, 635/667 nm, primary screen (AID 1149); details: COS7 hTOR1A-WT lysate, 635 nm fluorescence, higher = more signal
# Torsin-1A (Homo sapiens) [9] = molecular target: Torsin-1A (Homo sapiens) (UniProt O14656); assay: torsin A mutant lysate binding on microarrays – cell lysate, small-molecule microarray, COS7 lysate, 635/667 nm fluorescence, primary screen (AID 1150); details: COS7 hTOR1A mutant lysate, 635 nm fluorescence, higher = more signal;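 note: score pools 667 nm emission and signal to noise measuring lysate protein binding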
# [10] = system: Sonic hedgehog protein (Shh); assay: Sonic hedgehog microarray binding compounds – biochemical, small-molecule microarray, 635/667 nm fluorescence, primary screen (AID 1151); details: 635 nm fluorescence, higher = more signal;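 note: Shh protein binding to compounds spotted on small-molecule microarray slides; score combines spot fluorescence intensity with signal-to-noise across triplicate slides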
# [11] = optical density shifts of acrAB sulA E. coli – strain DRC41, OD650, 48 h, E. coli filamentation inducer project, primary screen (AID 1152); details: higher = more signal, called active from +8 up or from −8 down;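 note: E. coli MC1000 strain DRC41 lacking acrAB efflux pump and sulA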
# [12] = probe aLefty1 binding on compound microarray – biochemical, small-molecule microarray, 635/667 nm fluorescence, primary screen (AID 1153); details: higher = more signal;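 note: score merges spot fluorescence with signal-to-noise ratio from the scanned slide images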
# [13] = plasmodial surface anion channel blockers, osmotic lysis – cell-based, P. falciparum Indochina, OD700, 1 h, primary screen (AID 1154); details: P. falciparum Indochina infected RBC osmotic lysis, higher = more signal, called active from +8 up or from −8 down
# [14] = plasmodial surface anion channel blockers, osmotic lysis – cell-based, P. falciparum Indochina, OD700, 2 h, primary screen (AID 1155);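 note: lysis reports solute entry through the parasite surface anion channel PSAC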; details: P. falciparum Indochina infected erythrocytes, higher = more signal, called active from +8 up or from −8 down
# [15] = changes in parasitized red cell lysis, either direction – P. falciparum Indochina, OD700, 3 h, PSAC antagonist project, primary screen (AID 1156); details: P. falciparum-infected erythrocytes, osmotic lysis, higher = more signal, called active from +8 up or from −8 down
# [16] = plasmodial surface anion channel blockers, osmotic lysis – cell-based, P. falciparum Indochina, OD700, 18 h, primary screen (AID 1157); details: P. falciparum Indochina infected erythrocytes, osmotic lysis OD700, 18 h; higher = more signal, called active from +8 up or from −8 down
# [17] = S6 kinase pathway phospho-S6 level changes – cell-based, A549, cytoblot, luminescence, serum-stimulated, primary screen (AID 1158); details: 5 h, higher = more signal;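 note: serum-stimulated A549 lung adenocarcinoma cells; signal is phosphorylated S6 detected by cytoblot immunostaining with HRP secondary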
# [18] = molecular target: NADPH oxidase 2 (Homo sapiens) (UniProt P04839); assay: compounds shifting NOX2 Amplex Red fluorescence – cell-based, HEK293-NOX2, PMA-stimulated, NOX inhibitor project, primary screen (AID 1159); details: 45 min, higher = more signal, called active from +8 up or from −8 down; note: test concentration not given here
# [19] = molecular target: NADPH oxidase 4 (Homo sapiens) (UniProt Q9NPH5); assay: compounds shifting NOX4 Amplex Red fluorescence – cell-based, HEK293-NOX4, tetracycline-induced, NOX inhibitor project, primary screen (AID 1160); details: HEK293-NOX4, Amplex Red H2O2 fluorescence, 45 min; higher = more signal, called active from +8 up or from −8 down
# [20] = molecular target: NADPH oxidase 5 (Homo sapiens) (UniProt Q96PH1); assay: compounds shifting NOX5 Amplex Red fluorescence – cell-based, HEK293-NOX5, NOX inhibitor project, primary screen (AID 1161); details: HEK293-NOX5, ionomycin, 45 min, higher = more signal
# Sequence of NADPH oxidase 5 (Homo sapiens) (Q96PH1 whole entry, looked up): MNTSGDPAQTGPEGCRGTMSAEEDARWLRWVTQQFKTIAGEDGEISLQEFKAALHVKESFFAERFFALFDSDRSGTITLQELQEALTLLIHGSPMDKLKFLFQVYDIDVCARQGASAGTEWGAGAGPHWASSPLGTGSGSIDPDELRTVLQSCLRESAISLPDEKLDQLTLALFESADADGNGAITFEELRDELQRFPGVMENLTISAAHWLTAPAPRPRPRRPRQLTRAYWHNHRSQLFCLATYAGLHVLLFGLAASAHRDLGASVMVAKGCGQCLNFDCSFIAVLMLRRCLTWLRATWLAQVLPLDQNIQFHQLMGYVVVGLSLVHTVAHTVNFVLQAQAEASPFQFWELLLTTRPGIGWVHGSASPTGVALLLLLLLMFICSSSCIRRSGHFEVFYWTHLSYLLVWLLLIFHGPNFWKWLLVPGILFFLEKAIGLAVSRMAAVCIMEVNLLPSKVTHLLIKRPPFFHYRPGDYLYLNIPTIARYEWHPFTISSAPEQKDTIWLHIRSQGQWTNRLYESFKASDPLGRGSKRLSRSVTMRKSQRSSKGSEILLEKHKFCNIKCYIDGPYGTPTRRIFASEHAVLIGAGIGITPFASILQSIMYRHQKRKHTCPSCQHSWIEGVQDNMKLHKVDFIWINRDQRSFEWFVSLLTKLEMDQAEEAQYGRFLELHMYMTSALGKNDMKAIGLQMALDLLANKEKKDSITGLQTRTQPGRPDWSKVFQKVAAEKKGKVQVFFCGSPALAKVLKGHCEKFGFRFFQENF
# Sequence of NADPH oxidase 4 (Homo sapiens) (Q9NPH5 whole entry, looked up): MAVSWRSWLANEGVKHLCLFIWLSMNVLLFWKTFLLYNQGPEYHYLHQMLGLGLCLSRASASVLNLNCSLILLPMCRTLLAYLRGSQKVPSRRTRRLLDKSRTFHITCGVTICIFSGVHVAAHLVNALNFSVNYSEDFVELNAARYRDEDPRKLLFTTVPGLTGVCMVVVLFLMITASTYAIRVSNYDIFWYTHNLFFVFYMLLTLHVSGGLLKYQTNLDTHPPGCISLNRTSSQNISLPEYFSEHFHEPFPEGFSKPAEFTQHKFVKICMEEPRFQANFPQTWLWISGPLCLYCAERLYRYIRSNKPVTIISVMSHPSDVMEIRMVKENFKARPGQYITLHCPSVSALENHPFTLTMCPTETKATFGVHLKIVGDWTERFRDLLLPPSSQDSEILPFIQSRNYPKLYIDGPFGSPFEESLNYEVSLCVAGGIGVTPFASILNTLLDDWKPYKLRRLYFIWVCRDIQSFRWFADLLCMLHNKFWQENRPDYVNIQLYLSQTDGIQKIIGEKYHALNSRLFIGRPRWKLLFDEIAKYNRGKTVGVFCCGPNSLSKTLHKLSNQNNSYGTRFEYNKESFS
# Sequence of Streptavidin (Streptomyces avidinii) (P22629 whole entry, looked up): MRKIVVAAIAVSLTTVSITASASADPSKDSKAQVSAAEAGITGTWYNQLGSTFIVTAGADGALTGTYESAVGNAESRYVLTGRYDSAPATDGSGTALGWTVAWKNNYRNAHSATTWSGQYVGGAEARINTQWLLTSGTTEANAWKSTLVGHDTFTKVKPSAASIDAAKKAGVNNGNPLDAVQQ
# Sequence of NADPH oxidase 2 (Homo sapiens) (P04839 whole entry, looked up): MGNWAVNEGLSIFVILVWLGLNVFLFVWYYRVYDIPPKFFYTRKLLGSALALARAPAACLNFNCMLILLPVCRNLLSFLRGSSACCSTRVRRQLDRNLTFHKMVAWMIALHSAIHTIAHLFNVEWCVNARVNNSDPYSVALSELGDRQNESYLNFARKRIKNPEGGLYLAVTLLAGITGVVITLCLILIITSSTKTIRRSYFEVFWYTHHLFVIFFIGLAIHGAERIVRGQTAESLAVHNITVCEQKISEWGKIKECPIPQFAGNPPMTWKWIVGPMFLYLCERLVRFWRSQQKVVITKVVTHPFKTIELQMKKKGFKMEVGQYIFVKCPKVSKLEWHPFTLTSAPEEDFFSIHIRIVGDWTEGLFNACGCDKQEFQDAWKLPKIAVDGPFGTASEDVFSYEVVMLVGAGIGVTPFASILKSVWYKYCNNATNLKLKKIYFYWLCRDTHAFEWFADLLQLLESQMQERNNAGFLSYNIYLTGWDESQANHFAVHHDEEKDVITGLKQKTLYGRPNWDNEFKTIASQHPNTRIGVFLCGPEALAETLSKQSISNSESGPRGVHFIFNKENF
# Sequence of Torsin-1A (Homo sapiens) (O14656 whole entry, looked up): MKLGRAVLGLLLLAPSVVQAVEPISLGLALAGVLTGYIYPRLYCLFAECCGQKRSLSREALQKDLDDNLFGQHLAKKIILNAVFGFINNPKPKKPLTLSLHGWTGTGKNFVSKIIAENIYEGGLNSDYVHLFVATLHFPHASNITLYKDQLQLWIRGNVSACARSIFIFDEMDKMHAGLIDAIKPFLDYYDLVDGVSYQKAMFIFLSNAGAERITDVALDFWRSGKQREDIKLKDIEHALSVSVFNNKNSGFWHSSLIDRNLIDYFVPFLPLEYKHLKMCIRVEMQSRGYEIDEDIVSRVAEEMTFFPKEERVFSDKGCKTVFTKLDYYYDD
SMILES,composite z-score [1],z-score [2],z-score [3],z-score [4],z-score [5],composite z-score [6],composite z-score [7],composite z-score (Torsin-1A (Homo sapiens) [8]),composite z-score (Torsin-1A (Homo sapiens) [9]),composite z-score [10],z-score [11],composite z-score [12],z-score [13],z-score [14],z-score [15],z-score [16],z-score [17],z-score [18],z-score [19],z-score [20]
C=CCN(C(=O)C1N(CCCCCCO)C(=O)C2C(C(=O)O)C3C=CC21O3)C(C)(C)C (stereo not given),-1.54 and -1.09,0.317 (inactive) and 0.148 (inactive),1.99 (inactive) and 1.42 (inactive),0.992 (inactive) and -0.216 (inactive),0.129 (inactive) and 0.453 (inactive),-1.47 and -1.01,-0.251 and -0.278,-3.52 and -3.83,-3.07 and -2.82,-1.68 and -1.49,-0.32 (inactive) and -0.471 (inactive),-0.0573 and 0.0451,0.203 (inactive) and 0.288 (inactive),0.357 (inactive) and -0.387 (inactive),-0.395 (inactive) and -0.274 (inactive),-0.28 (inactive) and -0.404 (inactive),0.473 and -0.117,0.93 (inactive) and 0.763 (inactive),-0.0347 (inactive) and 0.143 (inactive),0.588 and 1.41
C=CCN(Cc1ccccc1)C(=O)C1N(CCCCCCO)C(=O)C2C(C(=O)O)C3C=CC21O3 (stereo not given),-1.02 and -1.77,-0.118 (inactive) and 0.533 (inactive),-0.12 (inactive) and -1.45 (inactive),-1.31 (inactive) and -1.44 (inactive),-0.665 (inactive) and -0.279 (inactive),-1.02 and -1.77,-0.159 and -0.21,-3.02 and -4.56,-2.45 and 0.914,-1.62 and -1.85,-0.107 (inactive) and 0.999 (inactive),-0.0508 and -0.101,0.506 (inactive) and 0.459 (inactive),-0.232 (inactive) and -0.314 (inactive),-0.911 (inactive) and -0.362 (inactive),0.135 (inactive) and 0.161 (inactive),-0.276 and 0.27,0.498 (inactive) and 0.0836 (inactive),-0.308 (inactive) and -0.348 (inactive),0.751 and 0.232
C=CCN(CCCCC)C(=O)C1N(CCOCCO)C(=O)C2C(C(=O)O)C3C=CC21O3 (stereo not given),-1.49 and -0.76,0.41 (inactive) and -0.417 (inactive),1.73 (inactive) and 1.24 (inactive),0.866 (inactive) and 0.601 (inactive),0.17 (inactive) and -0.469 (inactive),-1.6 and -1.66,-0.278 and -0.3,-2.98 and -2.79,-0.411 and -1.26,-1.44 and -0.292,-0.657 (inactive) and -0.678 (inactive),-0.0518 and -0.0061,-0.326 (inactive) and 0.243 (inactive),-0.438 (inactive) and -0.392 (inactive),-0.661 (inactive) and -0.448 (inactive),0.0613 (inactive) and -0.159 (inactive),-0.192 and 0.359,0.347 (inactive) and 0.481 (inactive),-1.7 (inactive) and -1.87 (inactive),0.569 and 0.0493
C=CCN(CCCCC)C(=O)C1N(C(C)(C)CO)C(=O)C2C(C(=O)O)C3C=CC21O3 (stereo not given),-0.912 and -0.258,0.879 (inactive) and 1.06 (inactive),1.13 (inactive) and 1.98 (inactive),-0.0737 (inactive) and -0.484 (inactive),-0.0682 (inactive) and 0.563 (inactive),-1.6 and -1.67,-0.213 and -0.0791,-3.01 and -1.59,-2.24 and -1.18,-0.99 and -0.61,-0.548 (inactive) and -0.511 (inactive),-0.717 and -0.18,-0.632 (inactive) and -0.588 (inactive),-0.042 (inactive) and -0.318 (inactive),-0.694 (inactive) and -1.04 (inactive),-0.281 (inactive) and -0.646 (inactive),0.0495 and 2.08,1.02 (inactive) and 0.298 (inactive),-0.188 (inactive) and -0.0857 (inactive),0.101 and 0.407
CCC[C@@H]1C[C@@]1(CCC)[C@@H](NC(=O)c1ccc(-c2ccccc2)cc1)c1cccc(Cl)c1,0.585 and -0.0434,-2.34 (inactive) and -1.18 (inactive),-0.439 (inactive) and -0.623 (inactive),0.394 (inactive) and -0.568 (inactive),0.0069 (inactive) and -0.151 (inactive),-0.475 and 0.378,1.13 and -0.0011,0.286 and -0.411,0.322 and 0.104,-0.032 and -0.684,-2.52 (inactive) and -0.473 (inactive),2.19 and 0.345,2.33 (inactive) and 6.65 (inactive),0.011 (inactive) and 0.853 (inactive),0.364 (inactive) and 0.0717 (inactive),0.446 (inactive) and 0.691 (inactive),-0.366 and -0.0422,-1.8 (inactive) and -1.74 (inactive),-2.39 (inactive) and -5.23 (inactive),-1.31 and -1.93
